6 compounds from PubChem BioAssay (NCI) can be followed below.

Holding throughout (test): NCI-60 one-dose screen, 48 h (100 = growth as untreated, 0 = no growth, -100 = all killed)
Common to all, as to conditions: 10 µM unless noted

Experiment [1] deals with NCI-H23 lung.
Experiment [2] concerns NCI-H226 lung.
The subject of experiment [3] is NCI-H322M lung.
In experiment [4] the test system is HOP-62 NSCLC.
Experiment [5] has as its system HOP-92 NSCLC.
Experiment [6] relates to NCI-H522 lung.
In experiment [7] the test system is A549/ATCC NSCLC.
The subject of experiment [8] is 786-0 renal.
In experiment [9] the test system is COLO 205 colon.
In experiment [10] the test system is DU-145 prostate.
In experiment [11] the test system is K-562 leukemia.
For experiment [12], the system named is MALME-3M melanoma.
Experiment [13] deals with MDA-MB-231 breast.
Experiment [14] deals with RXF 393 renal.
Experiment [15] deals with SF-268 CNS.
Experiment [16] has as its system SF-295 CNS.
For experiment [17], the system named is SF-539 CNS.
Experiment [18] concerns UACC-257 melanoma.
Experiment [19] concerns M14 melanoma.
The subject of experiment [20] is NCI-H460 lung.

Several values for one entry are separate records, joined by “and”; a condition that tells them apart may be missing. Equal values may be shown once. The panel holds about 83,000 compounds, 20% with a hit somewhere; the sample as a whole holds those more often.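 Percent growth is the endpoint: 0 to 100 indicates growth inhibition (40 means 60% inhibition), 0 means no net growth, and negative values indicate cell death.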 Activity calls are given as the source filed them. The calls were made as follows: active = growth percent below 10; inactive = the rest.

As to `CC1NC(C)c2ccc3ccccc3c2O1` (stereo unspecified), the growth in experiment [1] was 102% (inactive); in [2] it was 102% (inactive); in experiment [3], 106% (inactive); in [4] it was 108% (inactive); in experiment [5] it was 101% (inactive); in [6], 88.6% (inactive). In addition, the growth is 106% (inactive) in experiment [7]; 104% (inactive) in experiment [8]; 121% (inactive) in [9]; 104% (inactive) in experiment [10]; 104% (inactive) in [11]; 119% (inactive) in [12]. Moreover, the growth in [13] is 110% (inactive); in experiment [14] it was 120% (inactive); in experiment [15], 101% (inactive); in [16], 116% (inactive); in experiment [17] it was 102% (inactive); in [18], 99.4% (inactive). Further, the growth in [19] is 92.5% (inactive).

Turning to `CCOC(=O)C(N)Cc1cc(I)c(O)c(I)c1` (stereo unspecified), the growth in experiment [1] was 99.5% (inactive) and 102% (inactive); in experiment [2], 91.6% (inactive) and 96.6% (inactive); in [3], 113% (inactive) and 106% (inactive); in [4] it was 106% (inactive) and 113% (inactive); in [5], 102% (inactive) and -3.49% (active); in [6], 108% (inactive) and 90.7% (inactive). Moreover, the growth is 107% (inactive) and 101% (inactive) in experiment [7]; 99.7% (inactive) and 105% (inactive) in experiment [8]; 108% (inactive) and 110% (inactive) in experiment [9]; 109% (inactive) and 107% (inactive) in experiment [10]; 105% (inactive) in experiment [11]; 115% (inactive) in experiment [12]. Also, the growth in experiment [13] is 104% (inactive) and 97.5% (inactive); in experiment [14] it was 105% (inactive) and 112% (inactive); in experiment [15], 99% (inactive) and 100% (inactive); in experiment [16], 115% (inactive) and 124% (inactive); in experiment [17], 115% (inactive) and 102% (inactive); in [18] it was 108% (inactive). Besides, the growth in experiment [19] is 105% (inactive) and 104% (inactive).

On to `N#Cc1c(N)nc2c(c(-c3ccc(Cl)cc3)nn2-c2ccccc2)c1C#N`, for which the growth in experiment [1] was 93.7% [100 µM] (inactive); in experiment [2] it was 97.1% [100 µM] (inactive); in experiment [3] it was 104% [100 µM] (inactive); in [4] it was 96.1% [100 µM] (inactive); in experiment [5], 90.8% [100 µM] (inactive); in experiment [6] it was 102% [100 µM] (inactive). Further, the growth is 94.9% [100 µM] (inactive) in [7]; 72.2% [100 µM] (inactive) in experiment [8]; 117% [100 µM] (inactive) in experiment [9]; 101% [100 µM] (inactive) in [10]; 97.6% [100 µM] (inactive) in [11]; 105% [100 µM] (inactive) in experiment [12]. The growth in experiment [13] was 98% [100 µM] (inactive); in [14], 97.1% [100 µM] (inactive); in experiment [15], 93.7% [100 µM] (inactive); in [16], 97.9% [100 µM] (inactive); in experiment [17] it was 74.1% [100 µM] (inactive); in [18], 91.8% [100 µM] (inactive). Moreover, in experiment [19], the growth was 106% [100 µM] (inactive).

For `ON=C(C1CCCCC1)C1CCCCC1`, the growth in experiment [1] was 97.8% (inactive); in experiment [2], 102% (inactive); in experiment [3] it was 93.2% (inactive); in [4], 99.5% (inactive); in experiment [20], 108% (inactive); in experiment [5], 85.7% (inactive). Moreover, the growth was 107% (inactive) in [6]; 95.9% (inactive) in experiment [7]; 99.9% (inactive) in [8]; 109% (inactive) in [9]; 107% (inactive) in experiment [10]; 108% (inactive) in experiment [11]. Moreover, the growth in [12] was 91.9% (inactive); in [13] it was 95.3% (inactive); in experiment [14], 109% (inactive); in [15] it was 98.1% (inactive); in experiment [16], 105% (inactive); in [17], 96.3% (inactive). Further, the growth was 99.5% (inactive) in [18] and 109% (inactive) in experiment [19].

As to `Cc1cc2ccccc2c2cc3ccccc3cc12`, the growth was 94.9% (inactive) in experiment [1]; 68.4% (inactive) in experiment [2]; 85.9% (inactive) in experiment [3]; 85.6% (inactive) in experiment [4]; 99% (inactive) in experiment [5]; 81% (inactive) in experiment [6]. Also, the growth in experiment [7] is 92.7% (inactive); in [8] it was 110% (inactive); in [9], 79.4% (inactive); in experiment [10] it was 107% (inactive); in experiment [11], 95.4% (inactive); in experiment [12], 86.9% (inactive). The growth in experiment [13] was 79.9% (inactive); in experiment [14], 97.7% (inactive); in experiment [15] it was 100% (inactive); in experiment [16], 96.9% (inactive); in [17] it was 92.6% (inactive); in experiment [18], 99.6% (inactive). In addition, in [19], the growth is 85.1% (inactive).

With `O=C(O)c1ccc2c3ccc(C(=O)O)c4c(C(=O)O)ccc(c5ccc(C(=O)O)c1c25)c43`, the growth was 87.8% (inactive) in [1]; 92.2% (inactive) in experiment [2]; 100% (inactive) in experiment [3]; 92.4% (inactive) in experiment [4]; 96.5% (inactive) in experiment [20]; 112% (inactive) in experiment [5]. Besides, the growth was 95.3% (inactive) in [6]; 92.1% (inactive) in [7]; 107% (inactive) in experiment [8]; 104% (inactive) in experiment [9]; 112% (inactive) in experiment [10]; 113% (inactive) in [11]. Moreover, the growth in experiment [12] is 86.7% (inactive); in experiment [13], 88.2% (inactive); in experiment [14], 100% (inactive); in experiment [15] it was 105% (inactive); in experiment [16], 84.5% (inactive); in [17] it was 94.2% (inactive). Further, the growth was -14.6% (active) in experiment [18] and 107% (inactive) in experiment [19].
